Experimental findings from the antibiotic and cytotoxicity screens of Wong et al. (2023) are described below.

Hit rate of the full screen: of about 39,000 compounds, about 3,300 (8.5%) were called active. Only a selection was taken, and actives are over-represented in it overall.

The subject of the test is HepG2. The experiment in a line: cytotoxicity call (relative viability < 0.9). To be noted: 10 µM.
In the case of `Cc1noc(C)c1NC(=O)N(C)C[C@H]1OCCCC[C@@H](C)Oc2ccc(NC(=O)Nc3ccc(C(F)(F)F)cc3)cc2C(=O)N([C@H](C)CO)C[C@@H]1C`, the cytotoxicity call was “inactive”.

With `O=C(C1=C[C@@H](c2ccc(Br)cc2)C[C@@H](OCc2ccc(CO)cc2)O1)N1CCN(Cc2ccccc2)CC1`, the cytotoxicity call is “inactive”.

Consider `OC[C@H]1CC[C@@H]2O[C@H](CCc3ccc(C#CCc4ccccc4)cc3)[C@@H](n3cc(-c4ccccc4)nn3)C[C@@H]2O1`, for which the cytotoxicity call is “inactive”.

With `C[C@@H]1CN([C@H](C)CO)C(=O)c2c(c3ccccc3n2C)-c2ccccc2CO[C@H]1CN(C)Cc1ccc(Oc2ccccc2)cc1`, the cytotoxicity call is “inactive”.

As to `C[C@H]1CN([C@@H](C)CO)C(=O)c2cc(NC(=O)Nc3ccc4c(c3)OCO4)ccc2O[C@H]1CN(C)Cc1ccc(Cl)c(Cl)c1`, the cytotoxicity call is “inactive”.

`C[C@@H]1CN([C@@H](C)CO)S(=O)(=O)c2ccc(C#CC(C)(C)O)cc2O[C@H]1CN(C)Cc1ccc(F)cc1`: the cytotoxicity call was “inactive”.

For the compound `COc1ccc(NC(=O)Nc2ccc3c(c2)C(=O)N([C@@H](C)CO)C[C@@H](C)[C@H](CN(C)S(C)(=O)=O)O3)cc1`, the cytotoxicity call was “inactive”.

With `O=C(O)C[C@H]1Oc2ccccc2NC1=O`, the cytotoxicity call is “inactive”.

`CC(C)NC(=O)N(C)C[C@@H]1Oc2c(NC(=O)Nc3ccc4c(c3)OCO4)cccc2C(=O)N([C@H](C)CO)C[C@H]1C`: the cytotoxicity call was “inactive”.

Consider `c1ccc(Nc2nc(-c3ccccc3)nc3ccccc23)cc1`, for which the cytotoxicity call was “inactive”.

Turning to `COc1ccc(-c2cc(=O)c3c(OC)cc(OC)cc3o2)cc1`, the cytotoxicity call was “inactive”.

For `C[C@H]1CCCCO[C@H](CN(C)C(=O)Nc2ccc(C(F)(F)F)cc2)[C@@H](C)CN([C@@H](C)CO)C(=O)c2cc(NC(=O)Nc3cccc4ccccc34)ccc2O1`, the cytotoxicity call was “inactive”.

Turning to `COC(=O)C=CC(=O)OC`, the cytotoxicity call was “active”.

With `C[C@H](CO)N1C[C@H](C)[C@@H](CN(C)Cc2ccc(Oc3ccccc3)cc2)Oc2cc(Br)ccc2S1(=O)=O`, the cytotoxicity call is “inactive”.

Take `O=C1NC(=O)[C@@]2(CC[C@H](C(=O)O)C2)N1`: the cytotoxicity call was “inactive”.

Turning to `C=CN1CCCC1=O`, the cytotoxicity call is “inactive”.

On to `Cc1cc(Cl)cc2sc(N(Cc3ccccn3)C(=O)c3ccc(S(=O)(=O)N4CCCC4)cc3)nc12`, for which the cytotoxicity call was “inactive”.

Take `COc1cccc(NC(=O)N(C)C[C@H]2Oc3cc(C#Cc4ccncc4)ccc3S(=O)(=O)N([C@H](C)CO)C[C@@H]2C)c1`: the cytotoxicity call was “active”.

In the case of `COc1ccc(S(=O)(=O)N(C)C[C@@H]2Oc3c(NC(=O)Nc4cccc5ccccc45)cccc3C(=O)N([C@@H](C)CO)C[C@H]2C)cc1OC`, the cytotoxicity call is “inactive”.

Turning to `COc1ccc(S(=O)(=O)N(C)C[C@@H]2OCCCC[C@H](C)Oc3ccc(NC(=O)Nc4ccc(F)cc4)cc3C(=O)N([C@H](C)CO)C[C@@H]2C)cc1`, the cytotoxicity call was “inactive”.

As to `C[C@@H]1CCCCO[C@@H](CN(C)S(=O)(=O)c2ccc(Cl)cc2)[C@@H](C)CN([C@@H](C)CO)C(=O)c2cc(NS(=O)(=O)c3cccs3)ccc2O1`, the cytotoxicity call was “inactive”.

As for `C[C@@H]1CN([C@H](C)CO)C(=O)c2cc(NC(=O)Nc3ccc(F)cc3)ccc2O[C@@H](C)CCCCO[C@@H]1CN(C)Cc1ccc(C(=O)O)cc1`, the cytotoxicity call was “inactive”.

As to `CC(C)NC(=O)Nc1cccc2c1O[C@@H](CN(C)Cc1ccc(C(=O)O)cc1)[C@H](C)CN([C@H](C)CO)C2=O`, the cytotoxicity call was “inactive”.

In the case of `COc1ccc(C(=O)Nc2cccc(CN3C(=O)[C@]4(O[C@H](CC(=O)N5CCC[C@H]5CO)[C@@H]([Si](C)(C)c5ccc(OC)cc5)[C@@H]4C)c4ccccc43)c2)cc1`, the cytotoxicity call was “inactive”.

Turning to `CN(Cc1ccc(/C=C/C(=O)Nc2ccc(-c3cccs3)cc2N)cc1)CC12CC3CC(CC(C3)C1)C2`, the cytotoxicity call is “inactive”.

As to `Cc1noc(C)c1NC(=O)Nc1ccc2c(c1)C(=O)N([C@H](C)CO)C[C@H](C)[C@H](CN(C)C(=O)C1CCCCC1)OCCCC[C@H](C)O2`, the cytotoxicity call is “inactive”.

Turning to `CN1CCN(C(=O)C[C@@H]2CC[C@@H](NC(=O)Cc3ccccn3)[C@@H](CO)O2)CC1`, the cytotoxicity call is “inactive”.

As to `C[C@@H]1CN([C@H](C)CO)C(=O)c2cc(NC(=O)Nc3cccc4ccccc34)ccc2O[C@@H](C)CCCCO[C@@H]1CN(C)S(=O)(=O)c1cn(C)cn1`, the cytotoxicity call is “inactive”.

For the compound `C[C@@H]1CN([C@H](C)CO)C(=O)Cc2cc(NC(=O)Nc3cccc4ccccc34)ccc2O[C@@H]1CN(C)Cc1ccc(-c2ccccc2)cc1`, the cytotoxicity call is “inactive”.

Turning to `C=C1C(CO)C(O)CC1n1cnc2c(=O)[nH]c(N)nc21.O` (stereo not given), the cytotoxicity call was “active”.

Take `Cc1noc(C)c1NC(=O)Nc1ccc2c(c1)C(=O)N([C@H](C)CO)C[C@@H](C)[C@@H](CN(C)CC1CCCCC1)OCCCC[C@H](C)O2`: the cytotoxicity call is “inactive”.

For `C[C@@H]1CN([C@H](C)CO)C(=O)Cc2cc(NC(=O)Nc3ccc4c(c3)OCO4)ccc2O[C@@H]1CN(C)Cc1ccc(Cl)c(Cl)c1`, the cytotoxicity call is “inactive”.

Regarding `O=C(C[C@H]1CC[C@@H](NC(=O)c2cnccn2)[C@H](CO)O1)NCc1ccccc1F`, the cytotoxicity call was “inactive”.

With `C[C@@H]1CN([C@@H](C)CO)C(=O)Cc2cc(NC(=O)Cc3cn(C)c4ccccc34)ccc2O[C@@H]1CN(C)Cc1ccc(Oc2ccccc2)cc1`, the cytotoxicity call is “active”.

Regarding `CN(C)S(=O)(=O)N1CCO[C@@H]2CN(c3ncc(F)cn3)C[C@@H]21`, the cytotoxicity call was “inactive”.

In the case of `COc1ccc(CN(C)C[C@@H]2OCCCC[C@H](C)Oc3ccc(NS(=O)(=O)c4ccc(Cl)cc4)cc3C(=O)N([C@@H](C)CO)C[C@H]2C)cc1`, the cytotoxicity call is “active”.

Take `CCCC[C@@H](C#N)c1ccccn1`: the cytotoxicity call is “inactive”.

As for `C[C@@H]1CCCCO[C@H](CN(C)C(=O)Nc2cccc3ccccc23)[C@@H](C)CN([C@H](C)CO)C(=O)c2cc(NC(=O)CCC(F)(F)F)ccc2O1`, the cytotoxicity call was “inactive”.

On to `COc1ccc([Si](C)(C)[C@@H]2[C@@H](CCO)O[C@]3(C(=O)N(Cc4cccc(N5C(=O)c6ccccc6Oc6ccccc65)c4)c4ccccc43)[C@H]2C)cc1`, for which the cytotoxicity call was “active”.

For the compound `COc1ccc(S(=O)(=O)N(C)C[C@@H]2Oc3cc(C#CC4CCCC4)ccc3S(=O)(=O)N([C@H](C)CO)C[C@@H]2C)cc1`, the cytotoxicity call is “inactive”.

`Cc1noc(C)c1NC(=O)Nc1ccc2c(c1)C(=O)N([C@H](C)CO)C[C@@H](C)[C@H](CN(C)Cc1ccc3c(c1)OCO3)OCCCC[C@H](C)O2`: the cytotoxicity call is “inactive”.

Turning to `NC1CCN(C(=O)c2c[nH]c3ccccc23)CC1`, the cytotoxicity call was “inactive”.

With `Cc1noc(C)c1NC(=O)N(C)C[C@@H]1Oc2ccc(NC(=O)NC(C)C)cc2CC(=O)N([C@@H](C)CO)C[C@@H]1C`, the cytotoxicity call was “inactive”.

`CCSC1=C(C#N)C(=O)N[C@@H](CO)S1`: the cytotoxicity call was “inactive”.

On to `COc1cc(Nc2ncc3c(n2)-c2ccc(Cl)cc2C(c2c(F)cccc2OC)=NC3)ccc1C(=O)O`, for which the cytotoxicity call was “active”.

As to `COC(=O)COc1nsnc1N1CCOCC1`, the cytotoxicity call was “inactive”.

On to `C[C@@H]1CCCCO[C@@H](CN(C)C(=O)c2ccccc2)[C@H](C)CN([C@H](C)CO)C(=O)c2cc(NS(=O)(=O)c3ccccc3)ccc2O1`, for which the cytotoxicity call is “inactive”.

On to `C[C@@H]1CN([C@H](C)CO)C(=O)c2cc(NS(=O)(=O)c3ccc(F)cc3)ccc2O[C@@H]1CN(C)Cc1ccc(Cl)c(Cl)c1`, for which the cytotoxicity call was “inactive”.

With `C[C@@H]1CCCCO[C@H](CN(C)Cc2ccc(C(F)(F)F)cc2)[C@H](C)CN([C@H](C)CO)C(=O)c2cc(NC(=O)CCCN(C)C)ccc2O1`, the cytotoxicity call is “inactive”.

Take `C=C/C=C/[C@H]1C(=C)CN([C@H](Cc2ccc(-n3cc(COc4ccccc4/C=C(C)/C=C/C(=O)NO)nn3)cc2)C(=O)OC)[C@@H]1[C@H](O)Cc1ccccc1`: the cytotoxicity call is “inactive”.
